Compound activity: PubChem BioAssay, National Center for Advancing Translational Sciences (NCATS)
A selection: hits, their analogues and other compounds. The true share with any hit is near 14%.
Pf growth 96h = inhibits malaria parasite growth, 96 h; hit rate 6.9% among 320,000; Potency, µM (titrated, usually from 28.7 µM), for the others: at the highest dose activity change, negative = inhibition, hits mostly inhibitors; AID 504834; P. falciparum luciferase reporter growth, 96 h; further: potency means the concentration at half of the fitted maximal effect
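Delayed-death screen, second-generation endpoint: infected erythrocytes, 2% hematocrit, 0.05% parasitemia final; 96 hours at 37 C, 5% CO2; luciferase detection reagent; luminescence decrease equals reduced growth.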
Pf growth 48h = P. falciparum growth inhibition at 48 hours (one generation); P. falciparum luciferase growth in erythrocytes, 48 h; hit rate 5.9% among 310,000; Potency, µM (series often up to 28.7 µM), for inactives: at the top dose activity change, negative = inhibition, actives largely listed as inhibitors; further: potency means the concentration at half of the fitted maximal effect
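Parasite viability was followed by luminescence of a genomically integrated firefly luciferase. Cultures held 0.1% parasitemia at 2% hematocrit (final), incubated under 5% CO2 at 37 C.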
HCMV antiviral = inhibitors of human cytomegalovirus; HFF cells, HCMV-luciferase reporter, 72 h; active compounds read low; activity change, negative = inhibition, % at 57.5 µM; hit rate 4.5% among 410,000; in the data active means activity change below about -60%; inconclusive means no clear call, values can overlap the other calls; inactive means above about -39%
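Two compound doses tested in HFFs infected with HCMV-luciferase, MOI 1 PFU/cell, 72 h at 37C. Lysate luminescence read with OneGlo; data normalized against buffer-only and 10uM Salinomycin inhibitor controls.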
FBPA Giardia inh = inhibitors of Giardia lamblia fructose-1,6-bisphosphate aldolase; A8B2U2; purified Giardia FBPA; Potency, µM (highest dose often 59.6 µM), inactives show at the top dose activity, negative = inhibition, usual class: inhibitors; hit rate 0.71% among 290,000; AID 2451; further: potency means the concentration at half of the fitted maximal effect; nearly all actives have a fitted effect of over 55% in size
Target sequence (A8B2U2 whole entry, looked up): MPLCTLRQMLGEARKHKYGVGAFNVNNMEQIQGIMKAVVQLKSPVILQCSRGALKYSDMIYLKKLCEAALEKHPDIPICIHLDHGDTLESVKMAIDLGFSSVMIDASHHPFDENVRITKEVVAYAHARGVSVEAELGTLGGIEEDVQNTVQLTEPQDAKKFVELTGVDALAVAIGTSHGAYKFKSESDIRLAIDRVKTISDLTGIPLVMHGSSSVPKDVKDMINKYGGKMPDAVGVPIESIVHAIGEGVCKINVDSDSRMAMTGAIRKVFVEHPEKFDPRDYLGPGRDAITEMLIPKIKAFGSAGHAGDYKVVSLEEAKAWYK
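Giardia FBPA (40 nM reagent) was preincubated 10 min at RT with compound (up to 57.5 uM final), then substrate plus GAPDH/TPI/NAD/arsenate coupling system with diaphorase/resazurin was added; resorufin fluorescence (525/598 nm) was read after 20 min.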
Sm TGR block = S. mansoni TGR enzyme inhibition; Potency, µM (top dose mostly 114 µM), for the others: at the highest dose activity change, negative = inhibition, usual class: inhibitors; hit rate 3% among 360,000; purified TGR, DTNB reduction, TNB absorbance 405 nm; Q962Y6; further: potency means the concentration at half of the fitted maximal effect; nearly all actives have a fitted effect of over 60% in size
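First, TGR (20 nM dispensed) and NADPH were mixed with compound. Second, a 15 min room-temperature incubation followed. Third, further NADPH and then DTNB were added to start the reaction. Finally, TNB absorbance was monitored kinetically.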
An asterisk follows results filed as active. Unless noted, the call rests on the fitted dose curve; in most records, active means well fitted curve in the direction sought with a large enough effect; inconclusive means small, poorly fitted or top-dose-only effect, or another doubt; inactive means no such curve, though single readings can be large; an effect the other way counts as inactive or inconclusive. On the % scale 0 is the no-effect control and ±100 the full control effect.

Screening Cc1c(C(=O)OC(C)C)sc(NC(=O)C2CCCO2)c1C(=O)OC(C)C (centres undefined) returned Pf growth 96h 9.3µM*, HCMV antiviral 23, FBPA Giardia inh -2% and Sm TGR block 8%.
Screening CCOC(=O)c1cccc(-n2c(-c3ccc(OC)cc3)nc3nc4ccccc4nc32)c1 returned Pf growth 96h inconclusive, Pf growth 48h -3%, FBPA Giardia inh -8% and Sm TGR block 0%.
Screening Cc1csc(NC(=O)CSc2nc(C(C)C)nc3ccccc23)n1 returned Pf growth 96h -2%, Pf growth 48h -22%, HCMV antiviral -28, FBPA Giardia inh 4% and Sm TGR block 13%.
Screening COc1cc(NC(=O)c2ccc(C(C)(C)C)cc2)c(OC)cc1NC(=O)CN1CCCCC1 returned Pf growth 96h -3%, Pf growth 48h 6.6µM*, HCMV antiviral inconclusive, FBPA Giardia inh -9% and Sm TGR block 0%.
For CCN(CCO)c1nc(N2CCCCC2)c2cnn(C)c2n1 the results were Pf growth 96h inconclusive, Pf growth 48h -7%, HCMV antiviral -18, FBPA Giardia inh 1% and Sm TGR block -3%.
Screening CCOc1ccc(C(=O)NCc2ccc3c(c2)CCN3C(=O)c2ccc(C)cc2)cc1OCC returned HCMV antiviral -8 and Sm TGR block -3%.
Cc1nc2cc(CO)ccc2n1C was read as Pf growth 96h 9.3µM*, Pf growth 48h 7%, HCMV antiviral 22, FBPA Giardia inh -11% and Sm TGR block -3%.
Screening Cc1cc(C)n(S(=O)(=O)c2cc(Cl)ccc2Cl)n1 returned Pf growth 96h 0%, Pf growth 48h 10µM*, HCMV antiviral 1, FBPA Giardia inh 4% and Sm TGR block 20%.
`CCOc1cc(CN2CCN(c3cccc(C(F)(F)F)c3)CC2)ccc1O` gave Pf growth 96h 54%, Pf growth 48h inconclusive, HCMV antiviral -21, FBPA Giardia inh inconclusive and Sm TGR block 45µM*.
Screening O=C(C[n+]1cccc(/C=N/O)c1)NC(=O)Nc1ccccc1 returned HCMV antiviral 13.
O=C(NCCCN1CCCC1)c1ccc2c(c1)N(Cc1ccc(F)cc1)C(=O)c1ccccc1S2=O (centres undefined) was read as Pf growth 96h -1%, Pf growth 48h inconclusive, HCMV antiviral inconclusive, FBPA Giardia inh -15% and Sm TGR block -25%.
COC(=O)c1cc2sc(Cl)cc2n1Cc1nc(-c2ccccc2)oc1C was read as Pf growth 96h 8.3µM*, HCMV antiviral -8, FBPA Giardia inh 0% and Sm TGR block -32%.
Screening Cc1ccc(-c2nnc(Nc3ccc(F)cc3)c3ccccc23)cc1S(=O)(=O)NC(C)C returned HCMV antiviral -14 and Sm TGR block 10%.
For CC(=O)Nc1ccc(S(=O)(=O)Nc2nccc(C)n2)cc1 the results were Pf growth 96h inconclusive, Pf growth 48h 67%, HCMV antiviral 21, FBPA Giardia inh inconclusive and Sm TGR block -1%.
Screening COc1ccc(C2CC(c3ccccc3)=NN2C(=O)CCC(=O)O)cc1 (centres undefined) returned Pf growth 96h -17%, Pf growth 48h -10%, HCMV antiviral -14, FBPA Giardia inh 25% and Sm TGR block -22%.
For CCN(CC)CCOc1ccc(/C(=C(\Cl)c2ccccc2)c2ccccc2)cc1 the results were Pf growth 96h 2.3µM*, Pf growth 48h 2.1µM*, HCMV antiviral -18, FBPA Giardia inh 1% and Sm TGR block 0%.
`Cc1ccc(CNc2ccc3c(c2)ncn3C(C)(C)C)cc1` gave Pf growth 96h 9%, Pf growth 48h -21%, HCMV antiviral 45, FBPA Giardia inh -9% and Sm TGR block 3%.
For CCCCC1=CC2=C(c3ccco3)C(=O)C(C)(OC(=O)c3ccc(Cl)nc3)C(=O)C2=CO1 (centres undefined) the results were FBPA Giardia inh 0%.
CC(=O)Nc1ccc(S(=O)(=O)NCC(=O)OCC(=O)N2CCCc3ccccc32)cc1 was read as Pf growth 96h 15%, Pf growth 48h 16%, HCMV antiviral 11, FBPA Giardia inh 6% and Sm TGR block -1%.
Screening CC1CCN(c2ccc(NC(=O)c3ccc([N+](=O)[O-])o3)cc2)CC1 returned Pf growth 96h -6%, Pf growth 48h inconclusive, HCMV antiviral -98* and Sm TGR block -3%.
For CC(NC(=O)Nc1ccccc1O)(C(F)(F)F)C(F)(F)F the results were Pf growth 48h -18%, HCMV antiviral inconclusive, FBPA Giardia inh -22% and Sm TGR block -1%.
O=C(COc1ccccc1)Nc1cccc(-c2cn3cccnc3n2)c1 was read as Pf growth 96h 6.6µM*, Pf growth 48h 9.3µM*, HCMV antiviral 28, FBPA Giardia inh 9% and Sm TGR block 2%.
`Cc1cc(OC(C)C(=O)N(Cc2ccco2)C2CCS(=O)(=O)C2)ccc1Cl` (centres undefined) gave Pf growth 96h -12%, Pf growth 48h -4%, FBPA Giardia inh 4% and Sm TGR block 0%.
`Cn1c(=O)c2c(nc(N3CCc4ccccc4C3)n2Cc2ccccc2F)n(C)c1=O` gave Pf growth 96h -22%, Pf growth 48h 13µM*, HCMV antiviral 8, FBPA Giardia inh -2% and Sm TGR block 2%.
`COc1ccccc1CNC(=O)CS(=O)(=O)Cc1nc(-c2ccccc2C)oc1C` gave HCMV antiviral 0 and Sm TGR block -35%.
For C#CCOCCOCCOCCNc1nc(N2CCN(C(=O)[C@H](CCC(=O)O)n3cc(C(N)CC(C)C)nn3)CC2)nc(N2CCN(C(=O)[C@H](Cc3ccc(O)cc3)n3cc(C(N)[C@H](C)CC)nn3)CC2)n1 (some centres undefined) the results were Pf growth 96h 40%, Pf growth 48h 36%, FBPA Giardia inh -9% and Sm TGR block 40µM*.
Screening COc1ccccc1C(C)NCC(=O)Nc1c(F)cccc1F (centres undefined) returned Pf growth 96h -11%, Pf growth 48h -10%, HCMV antiviral 22, FBPA Giardia inh 0% and Sm TGR block 12%.
COc1cccc(Cl)c1NC(=O)N1CCN(c2ccnc3cc(Cl)ccc23)CC1 was read as Pf growth 96h inconclusive, Pf growth 48h inconclusive, HCMV antiviral inconclusive, FBPA Giardia inh 4% and Sm TGR block 14%.
For CCc1nn(CC(=O)N2CC(C)CC(C)C2)c(=O)c2cccn12 (centres undefined) the results were Pf growth 96h 48%, Pf growth 48h 19%, HCMV antiviral inconclusive, FBPA Giardia inh 2% and Sm TGR block 4%.
For CCn1c(N)[n+](CC(=O)Nc2ccc(SC(F)F)cc2)c2ccccc21 the results were Pf growth 96h 2.9µM*, Pf growth 48h 8.3µM*, HCMV antiviral inconclusive, FBPA Giardia inh -2% and Sm TGR block 0%.
